Growth data for 25 molecules are collected here from PubChem BioAssay (NCI).

About 83,000 compounds went through this panel and 20% of them were active in at least one assay; those are over-represented in the sample as a whole.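 Cells were grown in 96-well plates and exposed to the test compound at a single concentration for 48 hours; results are reported as percent growth, with values below 10 considered active.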 A number with no mark means an inactive call. Calls of active or inactive are those of the source.

Assay in all cases: NCI-60 one-dose screen, 48 h (100 = growth as untreated, 0 = no growth, -100 = all killed)
Holding throughout (settings): 10 µM unless noted

Assay [1] has as its system DU-145 prostate.
The test system of assay [2] is K-562 leukemia.
Assay [3] concerns MALME-3M melanoma.
The subject of assay [4] is MDA-MB-231 breast.
Assay [5] concerns RXF 393 renal.
Assay [6] has as its system SF-268 CNS.
For assay [7], the system named is SF-295 CNS.
The subject of assay [8] is SF-539 CNS.
Assay [9] deals with UACC-257 melanoma.
The test system of assay [10] is M14 melanoma.

As to `C=C(C)[C@@H]1C[C@H](O)Cc2cc(F)ccc2N1`, the growth is 107% in assay [1]; 42.2% in assay [2]; 109% in assay [3]; 108% in [4]; 100% in assay [5]; 113% in [6]. For the same molecule, the growth in [7] was 116%; in assay [8], 86.3%; in assay [9], 93.3%; in [10], 88.6%.
In the case of `COc1cccc(-c2cc3c(O)cc(C#N)cc3[nH]2)c1`, the growth in assay [1] was 101%; in assay [2], 82.5%; in [3] it was 100%; in [4], 73%; in assay [5], 112%; in [6] it was 98.9%. The growth is 90.6% in assay [7], 85.5% in assay [8], 86.9% in assay [9] and 86.6% in assay [10].
In the case of `CCC1=CCC[C@@]2(C)CCC[C@@]3(C)CCCC(C)(C)[C@]1([O-])[O+]32`, the growth in [1] was 105%; in assay [2], 101%; in [3] it was 107%; in [4], 121%; in assay [5], 111%; in assay [6] it was 107%. Besides, the growth in [7] was 99.7%; in assay [8], 103%; in [9], 105%; in [10] it was 101%.
`CCCC(=O)Oc1ccc(/C(=C(\C)c2ccccc2)c2ccc(OCCN(CC)CC)cc2)cc1`: the growth in assay [1] is 102%; in [2] it was 16%; in assay [3] it was 70.3%; in assay [4], 92.6%; in [5], 61.1%; in assay [6], 77.2%. Further, the growth was 91.4% in [7], 60.4% in assay [8], 67.6% in [9] and 40.7% in assay [10].
As to `COc1cc(/C=C/C(=O)N2CCN(C(=O)/C=C/c3cc(OC)c(OC)c(OC)c3)CC2)cc(OC)c1OC`, the growth in assay [1] was 109%; in assay [2] it was 98.7%; in [3] it was 127%; in [4] it was 82.7%; in assay [5] it was 121%; in [6], 118%. Also, the growth in assay [7] was 122%; in assay [8] it was 103%; in assay [9], 94.3%; in [10], 97.1%.
For `NC(=O)CCCN1C/C(=C\c2ccccc2)C(=O)c2ccccc21`, the growth in assay [1] is 102%; in assay [2], 97.1%; in assay [3], 105%; in assay [4], 100%; in assay [5], 81.9%; in assay [6], 90.2%. The growth in assay [7] was 94.3%; in [8], 105%; in assay [9] it was 87.5%; in assay [10] it was 103%.
In the case of `COc1ccc(C(=O)N2NC(=O)/C(=C/c3cn(-c4ccccc4)nc3-c3ccccc3)N=C2c2ccccc2)cc1`, the growth in assay [1] was 108%; in [2], 105%; in [3], 105%; in assay [4] it was 93.8%; in [5], 104%; in assay [6], 98.2%. The growth is 86.9% in [7], 115% in [8], 95% in assay [9] and 110% in assay [10].
In the case of `Nc1cccc(-c2nc3sccn3c2-c2ccnc(NCCCNS(=O)(=O)c3cccc4ccccc34)n2)c1`, the growth in assay [1] was 47.9%; in assay [2] it was 22.6%; in assay [3], 62.2%; in assay [4], 39.5%; in assay [5], 57.4%; in assay [6], 49.2%. For the same molecule, the growth in assay [7] is 38.3%; in assay [8] it was 65.9%; in [9] it was 47.9%; in assay [10], 43.8%.
In the case of `O=C(c1ccccc1)c1c(/C=C/c2ccccc2)c2ccccc2[nH]c1=O`, the growth in [1] was 115%; in [2], 82.4%; in assay [3], 98.3%; in assay [4], 101%; in [5], 78.9%; in assay [6] it was 86.2%. Moreover, the growth in assay [7] was 95.6%; in [8], 99.2%; in assay [9] it was 95.6%; in assay [10], 107%.
For `CC(C)(C)OC(=O)NC(CSCc1ccccc1)C(=O)ON1C(=O)CCC1=O` (stereo not given), the growth in [1] was 112%; in assay [2], 100%; in assay [3] it was 101%; in assay [4], 111%; in assay [5], 124%; in [6], 102%. The growth in assay [7] is 124%; in [8], 99.5%; in assay [9] it was 99.8%; in assay [10], 104%.
For `CN(C)CCN1C(=O)c2ccc3c4c(ccc(c24)C1=O)C(=O)N(CCN=C=S)C3=O`, the growth is -97.1% (active) in [1]; -29.7% (active) in assay [2]; -63.7% (active) in assay [3]; -84.5% (active) in [4]; -98.5% (active) in assay [5]; -89% (active) in assay [6]. Moreover, the growth is -71.7% (active) in assay [7], -81.7% (active) in assay [8], -95.3% (active) in assay [9] and -77.5% (active) in assay [10].
In the case of `CC[N+](CC)=c1cc2oc3cc(N(C)C)ccc3nc-2cc1C`, the growth was 73.8% in assay [1]; 55.2% in [2]; -25.5% (active) in assay [3]; 8.42% (active) in assay [4]; 81.7% in [5]; 2.86% (active) in assay [6]. Besides, the growth in assay [7] is 17.7%; in assay [8], 22.2%; in [9] it was -28% (active); in assay [10], 18.2%.
Turning to `COc1ccc(C(=O)N2NC(=O)/C(=C/c3ccccc3F)N=C2c2ccccc2)cc1`, the growth in assay [1] is 115%; in assay [2], 104%; in [3], 109%; in assay [4], 106%; in [5], 106%; in assay [6], 105%. For the same molecule, the growth is 101% in [7], 131% in assay [8], 99.7% in [9] and 111% in assay [10].
With `CC(C)(C)n1cc(-c2ccnc(NCCCNS(=O)(=O)c3cccc(F)c3)c2)c(-c2cccc(O)c2)n1`, the growth in assay [1] was 66%; in [2] it was 2.9% (active); in [3], 50.3%; in assay [4] it was 37.3%; in [5] it was 46.5%; in [6], 54%. The growth was 31.6% in assay [7], 39.3% in [8], 52.9% in assay [9] and 34.9% in assay [10].
As to `Clc1cc(Cl)c2nc(-c3ccc(-c4ccc(/C=N/NC5=NCCN5)cc4)s3)cn2c1`, the growth in assay [1] was 87.4%; in assay [2], 3.66% (active); in assay [3] it was 74.9%; in assay [4], 73.9%; in [5] it was 81.4%; in [6] it was 86%. Also, the growth is 98.3% in [7], 63.5% in [8], 99% in assay [9] and 97.8% in assay [10].
For the molecule `Clc1ccccc1-c1nc2ccccc2[nH]1`, the growth in assay [1] was 110%; in assay [2], 89.6%; in assay [3] it was 101%; in [4], 102%; in assay [5], 99.9%; in assay [6] it was 102%. Moreover, the growth in assay [7] is 96%; in assay [8], 94.6%; in assay [9] it was 113%; in [10], 85.8%.
`CCN(CC)CCCC(C)Nc1c2ccc(Cl)cc2nc2cc(OC)c(OC)cc12` (stereo not given): the growth in assay [1] is 22.6%; in [2], -16.4% (active); in assay [3], -74.1% (active); in assay [4] it was -34.3% (active); in assay [5], -13.4% (active); in assay [6], 33.9%. Further, the growth in assay [7] was 44.5%; in assay [8], -87.9% (active); in [9], 46.9%; in [10] it was -73.7% (active).
Take `COc1cccc(/C=C/C(=O)Nc2cc(OC)c3c(c2)OCO3)c1`: the growth was 94.7% in assay [1]; 92.1% in assay [2]; 96.4% in [3]; 83.5% in assay [4]; 103% in assay [5]; 98.2% in assay [6]. For the same molecule, the growth was 89.8% in [7], 111% in assay [8], 96.8% in assay [9] and 104% in assay [10].
As for `O=C(Nc1ccncc1)C(=O)c1cn(S(=O)(=O)c2ccc(Oc3ccccc3)cc2)c2ccccc12`, the growth in [1] is 96.8%; in [2], 81.5%; in [3], 84.9%; in assay [4], 68.9%; in [5], 110%; in [6], 109%. In addition, the growth was 60% in assay [7], 96.5% in [8], 103% in [9] and 102% in assay [10].
For the molecule `CCN(CC)CCOC(=O)C(c1ccccc1)(c1ccccc1)C(C)C`, the growth in assay [1] was 99%; in [2], 85.7%; in assay [3], 95.1%; in assay [4] it was 74.3%; in assay [5], 95.6%; in assay [6], 86.1%. For the same molecule, the growth was 91.1% in assay [7], 107% in [8], 63.2% in assay [9] and 106% in [10].
Take `C[n+]1c(/C=C/c2c(O)ccc3ccccc23)ccc2ccccc21`: the growth is 49.1% in assay [1]; 6.81% (active) in assay [2]; 40.4% in assay [3]; 24.8% in [4]; 37.9% in assay [5]; 61.2% in assay [6]. Also, the growth was 40.6% in assay [7], -14.9% (active) in assay [8], 46.1% in assay [9] and 34.3% in assay [10].
As for `Cc1c(C(=O)/C=C/c2csc3ccccc23)[n+](=O)c2ccccc2n1[O-]`, the growth was -3.03% (active) in [1]; 21.7% in assay [2]; 125% in assay [3]; 64.2% in [4]; 13.1% in assay [5]; 44% in [6]. In addition, the growth in [7] was 84.6%; in [8] it was 89.2%; in assay [9], 81.5%; in assay [10], 62.9%.
As for `Cc1ccc(S(=O)(=O)NCCCNc2cc(-c3cn(C(C)(C)C)nc3-c3cccc(O)c3)ccn2)cc1`, the growth in assay [1] is 76.1%; in assay [2], 11.8%; in [3] it was 61.9%; in [4], 62.5%; in [5], 60.2%; in [6], 54.8%. Also, the growth in assay [7] was 51.7%; in [8], 49.7%; in assay [9] it was 72%; in assay [10], 56.8%.
For `CCN1CCN(c2nc(NNC(=O)c3ccccc3)nc(N3CCN(C(c4ccccc4)c4ccccc4)CC3)n2)CC1`, the growth was 71.9% in assay [1]; 9.4% (active) in [2]; 4.38% (active) in assay [3]; 71.7% in [4]; 59.7% in [5]; 76.9% in assay [6]. Besides, the growth in [7] was 79.3%; in assay [8] it was 73.1%; in assay [9], 13.9%; in assay [10] it was 0.297% (active).
As to `CC(C)(C)n1cc(-c2ccnc(NCCCNS(=O)(=O)c3ccc(Cl)cc3)c2)c(-c2cccc(O)c2)n1`, the growth in assay [1] is 13.1%; in assay [2], -23.3% (active); in assay [3], -44.5% (active); in assay [4], -24.4% (active); in assay [5] it was -12% (active); in assay [6], 20.7%. Moreover, the growth in assay [7] is -45% (active); in assay [8] it was -26.1% (active); in assay [9], -39.3% (active); in [10] it was -23.2% (active).
